Test [1] is described as follows: qHTS assay for small molecule activators of the nuclear factor-kappa B (NF-kB) signaling pathway (AID 651749; active = well fitted activation curve with a large enough effect in the signal ratio; the % refers to the signal ratio; note: % of control where 0% means no effect). Conditions: NF-kB-bla ME-180 cells, beta-lactamase FRET ratio, 16 h; stronger effect = higher value. A digest of the protocol:
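Activation measured after 16 hr compound treatment at 37C, 5% CO2, of 2,000 ME-180 cells/well stably expressing an NF-kB response element–driven beta-lactamase reporter, via FRET-disruption fluorescence.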

The target of test [2] is Androgen receptor (Homo sapiens) (UniProt P10275). Put plainly: qHTS assay for small molecule agonists of androgen receptor signaling (AID 588515; active = well fitted curve in the direction sought with a large enough effect in the signal ratio, with a control signal flat; the % refers to the signal ratio; note: % is set by controls: 0 for no effect and ±100 for the full control effect). Conditions: AR-UAS-bla HEK293, beta-lactamase ratio, agonist 16 h; stronger effect = higher value. The procedure, abridged: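 Stimulation of an AR-responsive β-lactamase reporter in GripTite HEK293 cells was measured after 16 h compound exposure at 37 °C, via CCF4 fluorescence after 2 h RT. EC50 from Hill fits, normalized to R1881 at 30 nM.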
Androgen receptor (Homo sapiens), sequence (P10275 whole entry, looked up): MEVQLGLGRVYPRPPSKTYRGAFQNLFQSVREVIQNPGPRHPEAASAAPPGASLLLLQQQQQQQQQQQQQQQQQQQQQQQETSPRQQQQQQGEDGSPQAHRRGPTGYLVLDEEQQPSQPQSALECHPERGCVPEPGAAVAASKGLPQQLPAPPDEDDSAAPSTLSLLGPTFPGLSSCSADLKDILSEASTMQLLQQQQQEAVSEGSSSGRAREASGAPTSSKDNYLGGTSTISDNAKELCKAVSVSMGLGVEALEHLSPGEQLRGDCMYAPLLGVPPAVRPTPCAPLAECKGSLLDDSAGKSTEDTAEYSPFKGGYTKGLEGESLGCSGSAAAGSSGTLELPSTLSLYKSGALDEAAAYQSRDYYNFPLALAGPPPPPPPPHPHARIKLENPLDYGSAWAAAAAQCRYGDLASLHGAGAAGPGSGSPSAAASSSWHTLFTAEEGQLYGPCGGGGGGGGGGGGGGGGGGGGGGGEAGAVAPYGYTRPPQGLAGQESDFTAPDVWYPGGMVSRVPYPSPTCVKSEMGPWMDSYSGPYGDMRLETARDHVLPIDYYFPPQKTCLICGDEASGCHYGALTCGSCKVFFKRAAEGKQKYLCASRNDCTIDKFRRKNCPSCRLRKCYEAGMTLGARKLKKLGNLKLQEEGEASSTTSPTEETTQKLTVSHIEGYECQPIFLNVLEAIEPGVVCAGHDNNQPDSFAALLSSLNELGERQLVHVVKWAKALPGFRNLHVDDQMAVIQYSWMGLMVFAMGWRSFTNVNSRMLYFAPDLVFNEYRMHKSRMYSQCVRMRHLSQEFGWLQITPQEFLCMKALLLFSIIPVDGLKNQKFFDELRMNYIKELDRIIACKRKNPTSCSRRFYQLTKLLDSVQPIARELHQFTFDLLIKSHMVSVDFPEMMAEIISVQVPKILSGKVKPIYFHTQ

Test [3] shares this target. Briefly: qHTS assay for small molecule antagonists of androgen receptor signaling (AID 588516; active = well fitted curve in the direction sought with a large enough effect in the signal ratio, with a control signal flat, not every such curve was filed as active; the % refers to the signal ratio; note: % is set by controls: 0 for no effect and ±100 for the full control effect). The following applies: AR-UAS-bla HEK293, beta-lactamase ratio, antagonist mode, 16 h; series mostly up to 76.8 µM. A digest of the protocol:
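AR-UAS-bla-GripTite HEK 293 cells (2000/well, 5 h at 37 C) received compound titrations, then R1881 at 10 nM final; after 16 h at 37 C, CCF4 dye 2 h RT, beta-lactamase fluorescence read; IC50 from Hill fits.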

Test [4] has as its target Cytochrome P450 3A4 (Homo sapiens) (UniProt P08684). Briefly: qHTS Assay for Activators of Cytochrome P450 3A4 (AID 885). Note: nearly all actives have a fitted effect of over 65% in size. The following applies: recombinant CYP3A4, Luciferin-PPXE luminescence, 60 min; series mostly up to 11.4 µM. A digest of the protocol: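 Luminescent readout of luciferin formed from 25 uM Luciferin-PPXE (KM level) by 20 nM CYP3A4 in 200 mM KPO4, with 60 min NADPH-driven reaction at room temperature after 10 min compound exposure. Ketoconazole (57 uM) defined 100% inhibition.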

Test [5] concerns the target ATP-dependent 6-phosphofructokinase (Trypanosoma brucei brucei) (UniProt O15648). Briefly: qHTS Assay to Find Inhibitors of T. brucei phosphofructokinase: hit validation (AID 492961).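 Note: luminescence reports ADP formed as PFK phosphorylates fructose-6-phosphate with ATP; % is set by controls: 0 for no effect and ±100 for the full control effect.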 The following applies: T. brucei PFK, ADP-Glo luminescence; series mostly up to 51.4 µM. The procedure, abridged:
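In this biochemical qHTS validation, titrated compounds were tested against 1.25 nM PFK with 0.1 mM ATP and 0.5 mM F6P. Percent activity came from controls lacking or containing enzyme.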

For another test, the system named is CP191. Put plainly: qHTS profiling for inhibitors of Plasmodium falciparum proliferation (AID 504749).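 Note: 0% = DMSO vehicle and full inhibition = artemisinin control; nearly all actives have a fitted effect of over 60% in size.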 Conditions: P. falciparum in erythrocytes, SYBR Green DNA, 72 h; series mostly up to 28.7 µM. The procedure, abridged:
(§1)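 SYBR Green fluorescence of parasite DNA, read after lysis and overnight dark incubation, measured growth over 72 h in erythrocyte culture at 0.3% parasitemia and 2.5% hematocrit. Data normalised to DMSO and 0.29 uM artemisinin, with plate-drift correction.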

The next test deals with CP203. The description is as above. The following applies: P. falciparum in erythrocytes, SYBR Green DNA, 72 h; series mostly up to 28.7 µM. A digest of the protocol: as §1
In the next test the test system is DFO2036. The test is described as above. Conditions: P. falciparum in erythrocytes, SYBR Green DNA, 72 h; series mostly up to 28.7 µM. The procedure, abridged: as §1
Another test relates to TAB113. The test is described as above. Conditions: P. falciparum in erythrocytes, SYBR Green DNA, 72 h; series mostly up to 28.7 µM. A digest of the protocol: as §1
The nature of test [6]: Counterscreen for APE1 Inhibitors: Fluorescent Dye Displacement Assay (AID 2564).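 Note: loss of thiazole orange fluorescence as the dye is displaced from duplex DNA; 0% = ThO with dsDNA and no compound and -100% = ThO without dsDNA.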 The following applies: DNA fluorescent dye displacement counterscreen, fluorescence; series mostly up to 28.5 µM. The procedure, abridged:
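Counterscreen flags promiscuous DNA binders: compounds displacing ThO from duplex DNA (abasic THF site, 50 nM) reduce 540 nm emission (480 nm excitation). ThO 250 nM final; Tris-HCl pH 7.5 with NaCl, MgCl2 and Tween-20.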

Test [7] has as its target DNA repair nuclease/redox regulator APEX1 (Homo sapiens) (UniProt P27695). Briefly: qHTS FP-Based Assay for Inhibitors of the Human Apurinic/apyrimidinic Endonuclease 1 (APE1) (AID 2573). Note: % is set by controls: 0 for no effect and ±100 for the full control effect. The following applies: APE1 binding to TAMRA-labelled double-stranded DNA, fluorescence polarization displacement; series mostly up to 28.5 µM. The text has this: The apurinic/apyrimidinic endonuclease APE1 is the primary mammalian enzyme responsible for the removal of abasic (or AP) sites in DNA and functions centrally in the base excision DNA repair (BER) pathway. […] Thus, targeting APE1 could improve the efficacy of current treatment paradigms by promoting selective sensitization or protection of diseased and normal cells, respectively.
In order to gain insight into the mode of action of confirmed APE1 inhibitors, we implemented a miniaturized fluorescence polarization assay designed to report on compounds which competitively displace ds-DNA substrate. The fluorescence polarization assay has been implemented in 384- and 1536-well format for binding of TAMRA-labeled double-stranded DNA probe not containing a quencher. The binding of protein to DNA is inhibited by ATA, a general inhibitor of APE1 activity.
See also related primary fluorogenic assay (AID 2517).
Assay Provider: David M. Wilson, III, National Institute on Aging, NIH
Screening Center PI: Austin, C.P.
Screening Center: NIH Chemical Genomics Center [NCGC]
1. Substrate: 50 nM final concentration of TAMRA/BHQ-2 substrate dispensed throughout the plate.
2. Enzyme: […] nM APE1 final concentration in columns 1, 2, 5-48. Column 1 is neutral (100% activity)
3. Control: Pintool transfer of control inhibitor NSC-13755 to column 2 of all assay plates. Two-fold, 16 pt dilution in duplicate to produce final concentrations in the […] uM - […] nM range.
3. Buffer columns in columns 3 and 4 were used as negative control (no enzyme).
Three uL of enzyme were dispensed to 1536-well Greiner black solid bottom plates. Compounds (23 nL) were transferred via Kalypsys pintool. The plates were incubated for 15 min at room temperature, and then 1 uL of substrate solution was added to start the reaction. The plates were immediately transferred into ViewLux High-throughput CCD imager (Perkin-Elmer) in order to measure the reaction progress in kinetic mode (three reads every 60 seconds) using 525 nm excitation and 598 nm emission fluorescence protocol. The fluorescence intensity difference between the third and the first time points was used to compute reaction progress.

Test [8] concerns the target DNA polymerase eta (Homo sapiens) (UniProt Q9Y253). Briefly: qHTS for Inhibitors of Polymerase Eta: Confirmatory Assay for Cherry-picked Compounds (AID 720502). Note: potency is the fitted concentration of half-maximal effect. The following applies: Pol eta primer extension, TAMRA/BHQ fluorescence, 10 min. The procedure, abridged:
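Human Pol eta (10 nM) was preincubated with compounds for 15 min at room temperature before adding 50 nM (final) DNA substrate: primer plus TAMRA reporter strand annealed to a BHQ-2-labeled template. Fluorescence (ex 525/em 598 nm) was read at 0 and 10 min.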

Several values for one entry are separate records, joined by “and”; a condition that tells them apart may be missing. Equal values may be shown once. A number with no mark means an inactive call. Inconclusive results are not listed. The list shows a part of the results. Activity calls are given as the source filed them. Unless noted, calls come from the whole dose curve; as a rule, active = well fitted curve in the direction sought with a large enough effect; inconclusive = small, poorly fitted or top-dose-only effect, or another doubt; inactive = no such curve, though single readings can be large; an effect the other way counts as inactive or inconclusive.

Cytochrome P450 3A4 (Homo sapiens), sequence (P08684 whole entry, looked up): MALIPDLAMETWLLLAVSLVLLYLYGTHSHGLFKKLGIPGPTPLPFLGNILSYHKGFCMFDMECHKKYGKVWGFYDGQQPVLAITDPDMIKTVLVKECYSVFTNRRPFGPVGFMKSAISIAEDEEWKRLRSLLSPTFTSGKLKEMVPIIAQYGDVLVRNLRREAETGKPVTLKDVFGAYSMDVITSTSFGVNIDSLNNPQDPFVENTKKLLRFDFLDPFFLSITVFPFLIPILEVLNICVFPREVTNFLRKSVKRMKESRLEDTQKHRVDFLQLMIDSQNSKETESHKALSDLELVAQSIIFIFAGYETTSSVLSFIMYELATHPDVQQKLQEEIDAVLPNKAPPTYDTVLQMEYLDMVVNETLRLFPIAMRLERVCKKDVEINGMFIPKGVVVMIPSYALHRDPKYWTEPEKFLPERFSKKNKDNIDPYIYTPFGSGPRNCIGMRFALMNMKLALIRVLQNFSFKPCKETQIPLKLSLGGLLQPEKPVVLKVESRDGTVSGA
DNA repair nuclease/redox regulator APEX1 (Homo sapiens), sequence (P27695 whole entry, looked up): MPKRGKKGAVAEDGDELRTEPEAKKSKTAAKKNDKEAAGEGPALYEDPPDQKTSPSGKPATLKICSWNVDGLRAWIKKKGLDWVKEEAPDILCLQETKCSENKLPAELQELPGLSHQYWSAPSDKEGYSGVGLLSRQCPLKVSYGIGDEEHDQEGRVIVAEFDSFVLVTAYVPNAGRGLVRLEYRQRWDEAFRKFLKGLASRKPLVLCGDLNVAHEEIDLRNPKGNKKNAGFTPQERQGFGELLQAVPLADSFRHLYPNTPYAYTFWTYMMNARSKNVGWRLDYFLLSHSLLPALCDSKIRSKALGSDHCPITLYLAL
ATP-dependent 6-phosphofructokinase (Trypanosoma brucei brucei), sequence (O15648 whole entry, looked up): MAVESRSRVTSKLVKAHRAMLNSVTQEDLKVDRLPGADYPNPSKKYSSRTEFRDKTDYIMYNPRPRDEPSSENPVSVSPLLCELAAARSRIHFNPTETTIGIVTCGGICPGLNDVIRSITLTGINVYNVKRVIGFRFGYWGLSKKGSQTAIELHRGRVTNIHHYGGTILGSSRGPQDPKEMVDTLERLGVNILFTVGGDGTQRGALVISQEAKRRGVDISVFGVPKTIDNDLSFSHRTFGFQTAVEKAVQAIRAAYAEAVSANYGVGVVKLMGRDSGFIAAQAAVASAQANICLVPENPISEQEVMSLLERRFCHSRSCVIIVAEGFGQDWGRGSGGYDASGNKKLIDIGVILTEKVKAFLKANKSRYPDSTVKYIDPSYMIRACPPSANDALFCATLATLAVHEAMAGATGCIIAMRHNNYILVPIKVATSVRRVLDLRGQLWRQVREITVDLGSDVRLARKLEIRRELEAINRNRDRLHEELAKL
DNA polymerase eta (Homo sapiens), sequence (Q9Y253 whole entry, looked up): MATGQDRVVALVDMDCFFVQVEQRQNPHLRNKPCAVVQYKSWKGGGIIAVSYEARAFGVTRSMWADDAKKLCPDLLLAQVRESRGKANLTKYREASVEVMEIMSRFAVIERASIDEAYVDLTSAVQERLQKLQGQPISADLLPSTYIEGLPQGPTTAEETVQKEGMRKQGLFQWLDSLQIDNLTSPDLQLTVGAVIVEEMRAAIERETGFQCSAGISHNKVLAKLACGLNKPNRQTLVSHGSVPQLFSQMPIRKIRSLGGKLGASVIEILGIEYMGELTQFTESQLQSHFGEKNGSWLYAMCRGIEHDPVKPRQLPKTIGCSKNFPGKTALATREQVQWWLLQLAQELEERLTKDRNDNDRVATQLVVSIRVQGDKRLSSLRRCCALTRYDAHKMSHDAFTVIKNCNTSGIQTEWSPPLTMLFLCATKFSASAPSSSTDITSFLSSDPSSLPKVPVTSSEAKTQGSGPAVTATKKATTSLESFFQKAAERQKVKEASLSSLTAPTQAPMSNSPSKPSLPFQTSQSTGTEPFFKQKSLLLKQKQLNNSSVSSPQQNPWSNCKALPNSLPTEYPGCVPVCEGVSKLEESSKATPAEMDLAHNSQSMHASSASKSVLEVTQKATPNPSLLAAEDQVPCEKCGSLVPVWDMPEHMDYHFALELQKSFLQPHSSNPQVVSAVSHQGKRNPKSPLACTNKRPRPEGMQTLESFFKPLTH

Turning to `OCC(CBr)(CBr)CBr`, in test [1], the activation was 0.264%.
`COc1ccc(C)cc1N`: the activation in test [2] was 1.38%.
As for `Oc1c(Cl)cc(Cl)c(Cl)c1Cl`, the activation in test [1] is -0.537% and 2.41%.
For the compound `C/C(Cl)=C/CCl`, the activation in test [2] is 10.2%. Further, the outcome in [3] was inactive.
Take `Cc1ccc(C(=O)O)cc1[N+](=O)[O-]`: the activation in test [2] is 6.4%; in [1], -1.02%. Further, the outcome in [3] was inactive.
For `c1ccc(COCc2ccccc2)cc1`, the activation in test [1] is 0.253%.
As to `CCCCCCCCC1CO1` (configuration not stated), in [2], the activation is 13.4%. Further, the result in [3] was inactive.
In the case of `Cc1ccc(N)cc1[N+](=O)[O-]`, the outcome in test [3] was inactive.
For `CC(C)COC(=O)COc1cc(Cl)c(Cl)cc1Cl`, the activation in test [1] was -1.07%.
As to `c1ccc(SCCSc2ccccc2)cc1`, the activation in test [2] is 12.3%.
With `CC(C)S`, in test [1], the activation was -0.169%.
The same measure, in the same setting: then `CC(C)OCC1CO1` (configuration not stated), with 0.599%.
For `COc1cc(-c2ccc(N=C=O)c(OC)c2)ccc1N=C=O`, in test [4], the Potency result is “inactive”.
Same read-out and setting: then `CCCCC(CC)COCCCN` (configuration not stated), with “inactive”.
For `CC(=O)OC(C(=O)c1ccccc1)c1ccccc1` (configuration not stated), the values for the activation in [2] and in [1] were -5.55% and 0.305%, respectively.
As to `COc1ccc([N+](=O)[O-])cc1N`, the activation in test [1] is 2.19% and -0.307%.
As for `Cc1ccc(S(N)(=O)=O)cc1`, in [1], the activation is 1.55% and -0.345%.
Turning to `c1cc2c3c(c1)ccc1cccc(c13)C2`, the Potency entry in test [4] was “inactive”. The activation in test [1] is -2.58%.
Regarding `C=C1CC[C@H](O)C/C1=C/C=C1\CCC[C@]2(C)[C@@H]([C@H](C)CCCC(C)C)CC[C@@H]12`, the Potency entry (in test [4]; with CP191; with CP203; in the test with DFO2036; in the test on TAB113) was “inactive” in each case. Also, the result in test [5] was inactive. Also, the activation in test [1] is 1.86%.
With `Brc1cc(Br)c(Oc2cc(Br)c(Br)cc2Br)cc1Br`, the activation in test [1] was 3.12%.
For the compound `C=CCn1c(=S)[nH]c2scc(-c3ccco3)c2c1=O`, the compound was called inactive in test [6]. Further, the Potency result in [7] is “inactive”. Moreover, the Potency in test [8] was 26.9 µM (active).
Turning to `O=c1nc2s/c(=C\c3ccco3)c(=O)n2nc1Cc1ccccc1`, in [6], the call was inactive. Moreover, in [7], the Potency entry was “inactive”.

(Values after PubChem BioAssay (NCATS).)
